Assay results taken from ChEMBL document CHEMBL1201862, “PubChem BioAssay data set” (2004).
About 740 (0.23%) of roughly 320,000 compounds were called active. Not shown: some 2% with an inconclusive outcome. The rule behind the calls is not given here. Only a selection was taken, and actives are over-represented in it overall.

Each compound was assayed on Saccharomyces cerevisiae (assay: qHTS Assay for Small Molecule Inhibitors of Mitochondrial Division or Activators of Mitochondrial Fusion.). Conditions: read-out: Potency.
Assay type: functional

SMILES | AC50
O=C(O)Cc1ccccc1Nc1c(Cl)cccc1Cl [DICLOFENAC SODIUM] | 20.6 µM (active)
